From PubChem BioAssay (NCATS)
Inconclusive results are not listed. The source made the active and inactive calls. Calls come from the whole dose curve; as a rule, active = well fitted curve in the direction sought with a large enough effect; inconclusive = small, poorly fitted or top-dose-only effect, or another doubt; inactive = no such curve, though single readings can be large; an effect the other way counts as inactive or inconclusive.

Legend:
[1] = biological target: Rap guanine nucleotide exchange factor 3 (Homo sapiens) (UniProt O95398); test: Confirmatory qHTS for agonist of cAMP-regulated guanine nucleotide exchange factor 3 (EPAC1) (AID 1645881); conditions: EPAC1 Rap1B BODIPY-GDP exchange fluorescence; series mostly up to 154 µM;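 note: EPAC1 catalysed release of BODIPY-GDP from Rap1B seen as fluorescence loss; 100% = effect of cAMP agonist control; nearly all actives have a fitted effect of over 75% in size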
[2] = biological target: Rap guanine nucleotide exchange factor 4 (Homo sapiens) (UniProt Q8WZA2); test: Confirmatory qHTS for agonist of cAMP-regulated guanine nucleotide exchange factor 4 (EPAC2) (AID 1645884); conditions: EPAC2 GEF activity, Rap1B-BODIPY-GDP fluorescence; series mostly up to 154 µM;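 note: nucleotide exchange releases bodipy-GDP from Rap1 and this lowers its fluorescence; nearly all actives have a fitted effect of over 65% in size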; note: potency is the fitted concentration of half-maximal effect; for activation: % is set by controls: 0 for no effect and ±100 for the full control effect
[3] = biological target: Rap guanine nucleotide exchange factor 4 (Homo sapiens) (UniProt Q8WZA2); test: Confirmatory qHTS for antagonist of cAMP-regulated guanine nucleotide exchange factor 4 (EPAC2) (AID 1645885); conditions: EPAC2 Rap1B-BODIPY-GDP exchange fluorescence, biochemical; series mostly up to 12.7 µM; note: nearly all actives have a fitted effect of over 25% in size; note: potency is the fitted concentration of half-maximal effect; for activity change, negative = inhibition: % is set by controls: 0 for no effect and ±100 for the full control effect
[4] = biological target: Rap guanine nucleotide exchange factor 3 (Homo sapiens) (UniProt O95398); test: Counterscreen qHTS for antagonist of cAMP-regulated guanine nucleotide exchange factor 3 (EPAC1) (AID 1645888); conditions: Rap1B-BODIPY-GDP nucleotide exchange, fluorescence; series mostly up to 154 µM;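 note: fluorescence loss as bound BODIPY-GDP is released from Rap1B; % of control where 0% means no effect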
How it was run: (§1)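 Measured: fluorescence of BODIPY-GDP bound to Rap1B, which falls as exchange proceeds. Conditions include 50 uM competing GDP, 5 and 30 min reads, and a later cAMP challenge for antagonist detection.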

[5] = biological target: Rap guanine nucleotide exchange factor 3 (Homo sapiens) (UniProt O95398); test: Counterscreen qHTS for agonist of cAMP-regulated guanine nucleotide exchange factor 3 (EPAC1) (AID 1645889); conditions: EPAC1 Rap1B-BODIPY-GDP exchange, fluorescence; series mostly up to 154 µM; note: % of control where 0% means no effect; nearly all actives have a fitted effect of over 40% in size
How it was run: as §1

Sequence of Rap guanine nucleotide exchange factor 3 (Homo sapiens) (O95398 whole entry, looked up): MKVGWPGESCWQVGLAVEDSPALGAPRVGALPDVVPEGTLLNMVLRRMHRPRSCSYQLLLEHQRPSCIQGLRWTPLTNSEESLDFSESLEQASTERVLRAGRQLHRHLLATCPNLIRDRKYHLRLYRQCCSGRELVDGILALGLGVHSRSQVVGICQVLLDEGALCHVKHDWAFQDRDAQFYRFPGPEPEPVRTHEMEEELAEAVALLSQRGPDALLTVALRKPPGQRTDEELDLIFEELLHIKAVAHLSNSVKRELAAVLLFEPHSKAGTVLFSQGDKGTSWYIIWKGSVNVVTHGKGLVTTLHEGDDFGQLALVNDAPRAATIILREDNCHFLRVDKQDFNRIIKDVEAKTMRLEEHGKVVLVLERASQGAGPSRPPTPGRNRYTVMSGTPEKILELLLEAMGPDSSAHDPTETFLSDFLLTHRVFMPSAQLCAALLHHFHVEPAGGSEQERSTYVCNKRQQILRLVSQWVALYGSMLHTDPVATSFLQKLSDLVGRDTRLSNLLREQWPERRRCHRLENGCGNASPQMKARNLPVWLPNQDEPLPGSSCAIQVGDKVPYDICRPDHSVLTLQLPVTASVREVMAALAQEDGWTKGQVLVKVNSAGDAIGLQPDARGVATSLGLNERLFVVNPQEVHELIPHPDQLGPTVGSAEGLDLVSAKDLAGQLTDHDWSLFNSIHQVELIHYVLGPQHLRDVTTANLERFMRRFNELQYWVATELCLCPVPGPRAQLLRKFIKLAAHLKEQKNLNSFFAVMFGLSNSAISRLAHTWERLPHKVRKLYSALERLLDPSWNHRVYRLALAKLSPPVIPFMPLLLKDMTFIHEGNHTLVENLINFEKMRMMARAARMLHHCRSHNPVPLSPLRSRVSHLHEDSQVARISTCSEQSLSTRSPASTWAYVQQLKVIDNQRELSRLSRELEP
Sequence of Rap guanine nucleotide exchange factor 4 (Homo sapiens) (Q8WZA2 whole entry, looked up): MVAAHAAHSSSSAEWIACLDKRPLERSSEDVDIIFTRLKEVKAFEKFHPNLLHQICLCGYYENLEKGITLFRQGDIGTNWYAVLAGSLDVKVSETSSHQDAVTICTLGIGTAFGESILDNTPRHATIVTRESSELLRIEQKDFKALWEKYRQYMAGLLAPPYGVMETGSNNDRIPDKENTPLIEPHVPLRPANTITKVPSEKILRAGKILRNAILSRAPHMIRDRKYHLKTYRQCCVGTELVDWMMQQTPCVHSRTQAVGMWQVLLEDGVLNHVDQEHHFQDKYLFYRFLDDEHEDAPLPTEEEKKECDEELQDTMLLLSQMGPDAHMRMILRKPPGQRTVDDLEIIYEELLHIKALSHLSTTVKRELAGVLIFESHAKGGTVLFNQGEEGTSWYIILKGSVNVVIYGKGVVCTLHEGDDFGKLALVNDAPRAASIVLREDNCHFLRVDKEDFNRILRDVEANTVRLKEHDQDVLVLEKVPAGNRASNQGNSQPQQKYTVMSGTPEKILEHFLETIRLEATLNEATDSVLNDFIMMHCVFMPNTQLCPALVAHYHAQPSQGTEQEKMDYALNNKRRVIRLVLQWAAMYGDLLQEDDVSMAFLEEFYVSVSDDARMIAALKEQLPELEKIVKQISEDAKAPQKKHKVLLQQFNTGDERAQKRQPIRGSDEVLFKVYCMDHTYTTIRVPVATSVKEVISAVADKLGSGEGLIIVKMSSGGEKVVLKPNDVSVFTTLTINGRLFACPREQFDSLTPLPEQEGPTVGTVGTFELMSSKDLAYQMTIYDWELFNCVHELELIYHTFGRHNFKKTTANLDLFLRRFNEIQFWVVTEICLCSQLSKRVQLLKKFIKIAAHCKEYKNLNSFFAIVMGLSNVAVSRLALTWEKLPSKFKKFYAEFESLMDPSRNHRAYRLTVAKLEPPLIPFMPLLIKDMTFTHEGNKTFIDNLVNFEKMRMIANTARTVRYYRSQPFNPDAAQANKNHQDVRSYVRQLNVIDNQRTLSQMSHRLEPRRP

CCc1cccc(NC(=O)COC(=O)/C=C/c2cccs2)c1
inactive: Potency [1] | Potency [2] | Potency [3] | Potency [4] | Potency [5]

COc1cc(/C=C2\SC(=O)N(CC(=O)Nc3ccc(C)cc3)C2=O)cc(Cl)c1OCC(=O)O
inactive: Potency [1] | Potency [2] | Potency [3] | Potency [4] | Potency [5]

O=C(C1CC1)N1CCCC(c2ccc(Cl)cc2)=N1
inactive: Potency [1] | activation [2] -19.8% [at 17.1 µM, percent relative to cAMP agonist control] | Potency [3] | activity change, negative = inhibition [4] -19% [at 30.8 µM] | activation [5] -0.772% [at 30.8 µM]

COC(=O)c1ccccc1NC(=O)Cn1nc(C(F)(F)F)c2c1CCCC2
inactive: Potency [1] | Potency [2] | outcome [3] inactive [at 12.7 µM] | Potency [4] | Potency [5]

CCCCNC(=O)COC(=O)c1c2c(nc3ccccc13)CCC2
inactive: Potency [1] | Potency [2] | Potency [3] | Potency [4] | Potency [5]

NS(=O)(=O)c1ccc(Nc2nc(-c3cccc([N+](=O)[O-])c3)cs2)cc1
inactive: Potency [1] | activation [2] 3.15% [at 17.1 µM, percent relative to cAMP agonist control] | Potency [3] | activity change, negative = inhibition [4] -4.36% [at 30.8 µM] | activation [5] 15.6% [at 30.8 µM]

CCc1c(O)cc(=O)n(-c2ccccc2)c1-c1ccccc1
active: Potency [3] 84.9 µM
inactive: Potency [1] | Potency [2] | Potency [4] | Potency [5]

CC1CCc2[nH]c3ccc(C(=O)N4CCCC(C(F)(F)F)C4)cc3c2C1 (stereo not given)
inactive: Potency [1] | Potency [2] | Potency [3] | Potency [4] | Potency [5]

CCn1c(SCC(=O)Nc2sc3c(c2C(N)=O)CCC(C)C3)nnc1-c1ccco1 (stereo not given)
inactive: Potency [1] | Potency [2] | Potency [3] | Potency [4] | Potency [5]

O=C(COC(=O)c1ccc2c(c1)C(=O)N(Cc1ccncc1)C2=O)Nc1ccccc1[N+](=O)[O-]
inactive: Potency [1] | Potency [2] | Potency [3] | Potency [4] | Potency [5]

O=C(CSc1nc2ccsc2c(=O)n1NC(=O)c1ccccc1)Nc1nccs1
inactive: Potency [1] | Potency [2] | Potency [3] | Potency [4] | Potency [5]

CCOc1cc(-c2c(C#N)c(N)nc3c2CCCC3C)ccc1O (stereo not given)
active: Potency [2] 398 nM
inactive: Potency [1] | Potency [3] | Potency [4] | Potency [5]

O=[N+]([O-])c1cc2c(cc1CN1CCN(CCOCCO)CC1)OCO2
inactive: Potency [1] | Potency [2] | Potency [3] | Potency [4] | Potency [5]

O=S(=O)(O)c1ccc(NN=Cc2ccccc2O)cc1
inactive: Potency [1] | activation [2] -8.55% [at 17.1 µM, percent relative to cAMP agonist control] | Potency [3] | activity change, negative = inhibition [4] 3.2% [at 30.8 µM] | activation [5] 20.1% [at 30.8 µM]

COc1ccc2sc(-c3ccc(N(C)C)cc3)c(C#CC(C)(C)O)c2c1
inactive: Potency [1] | Potency [2] | Potency [3] | Potency [4] | Potency [5]

CCC(=O)N(CCC1(c2ccccc2OC)CCOC(C(C)C)C1)Cc1ccco1 (stereo not given)
inactive: Potency [1] | activation [2] -0.808% [at 17.1 µM, percent relative to cAMP agonist control] | Potency [3] | activity change, negative = inhibition [4] -14.7% [at 30.8 µM] | activation [5] 10.9% [at 30.8 µM]

COc1cc(NC2c3ncccc3C(=O)N2Cc2ccco2)cc(OC)c1 (stereo not given)
inactive: Potency [1] | Potency [2] | Potency [3] | Potency [4] | Potency [5]

C[C@H](c1ccccc1)N1C[C@H](COCc2ccccc2)Oc2cc(N3CC[C@@H](O)C3)ccc2S1(=O)=O
inactive: Potency [1] | activation [2] 10.3% [at 17.1 µM, percent relative to cAMP agonist control] | Potency [3] | activity change, negative = inhibition [4] -15.5% [at 30.8 µM] | activation [5] 20% [at 30.8 µM]

CCCN1C(=O)c2ccccc2NC1c1ccc(Cl)c(Cl)c1 (stereo not given)
inactive: Potency [1] | activation [2] 5.07% [at 17.1 µM, percent relative to cAMP agonist control] | Potency [3] | activity change, negative = inhibition [4] -17% [at 30.8 µM] | activation [5] 12.5% [at 30.8 µM]

CCOC(=O)N1CCC(Nc2nc3ccccc3n3cnnc23)CC1
inactive: Potency [1] | activation [2] 3.86% [at 17.1 µM, percent relative to cAMP agonist control] | Potency [3] | activity change, negative = inhibition [4] -12.2% [at 30.8 µM] | activation [5] 4.26% [at 30.8 µM]

CC(C)CCNc1nc(-c2ccco2)c2c(c1C#N)CCCC2
inactive: Potency [1] | Potency [2] | Potency [3] | Potency [4] | Potency [5]

CC(C)Cn1nc(NS(=O)(=O)c2cccc3nonc23)c2cc3ccccc3nc21
inactive: Potency [1] | Potency [2] | Potency [3] | Potency [4] | Potency [5]

CSc1ccccc1NC(=O)CN1c2ccccc2CC1C (stereo not given)
inactive: Potency [1] | activation [2] 8.71% [at 17.1 µM, percent relative to cAMP agonist control] | Potency [3] | activity change, negative = inhibition [4] -0.569% [at 30.8 µM] | activation [5] 44.6% [at 30.8 µM]

C=CCN(CC=C)Cc1cc(=O)oc2cc(C)c(Cl)cc12
inactive: Potency [1] | activation [2] 4.33% [at 17.1 µM, percent relative to cAMP agonist control] | Potency [3] | activity change, negative = inhibition [4] -4.4% [at 30.8 µM] | activation [5] 3.33% [at 30.8 µM]

C=CCN1C(=O)/C(=C/c2ccc(OCC(=O)O)cc2)S/C1=N/c1nccs1
inactive: Potency [1] | activation [2] 0% [at 17.1 µM, percent relative to cAMP agonist control] | Potency [3] | activity change, negative = inhibition [4] -1.64% [at 30.8 µM] | activation [5] 14.3% [at 30.8 µM]

CCC(Oc1ccccc1)C(=O)Nc1ccccc1N1CCCC1 (stereo not given)
inactive: Potency [1] | Potency [2] | Potency [3] | Potency [4] | Potency [5]

Cc1ccc(CSC2=NCCN2S(=O)(=O)c2ccc(F)cc2)cc1
inactive: Potency [1] | activation [2] 1.66% [at 17.1 µM, percent relative to cAMP agonist control] | Potency [3] | activity change, negative = inhibition [4] -7.41% [at 30.8 µM] | activation [5] 4.55% [at 30.8 µM]

Fc1ccc(-c2nc3ccc(Br)cn3c2Cc2cccc(F)c2)cc1
inactive: Potency [1] | Potency [2] | Potency [3] | Potency [4] | Potency [5]

Cc1cc(C)c(C)c(S(=O)(=O)N2CCCCC2C(=O)O)c1C (stereo not given)
inactive: Potency [1] | activation [2] 4.7% [at 17.1 µM, percent relative to cAMP agonist control] | Potency [3] | activity change, negative = inhibition [4] 8.45% [at 30.8 µM] | activation [5] -1.83% [at 30.8 µM]

O=C1NC[C@H](Cc2ccc(O)cc2)N(C[C@@H]2CCCN2C[C@H](Cc2ccc(O)cc2)N2C[C@H](Cc3ccccc3)N(CC3CCCCC3)C(=O)C2=O)C1=O
inactive: Potency [1] | activation [2] -4.51% [at 17.1 µM, percent relative to cAMP agonist control] | Potency [3] | activity change, negative = inhibition [4] -13.5% [at 30.8 µM] | activation [5] 17.8% [at 30.8 µM]

O=C(N[C@H](Cc1ccc(Cl)cc1)C(=O)O)OCC1c2ccccc2-c2ccccc21
inactive: Potency [1] | activation [2] -11.8% [at 17.1 µM, percent relative to cAMP agonist control] | Potency [3] | activity change, negative = inhibition [4] -5.81% [at 30.8 µM] | activation [5] 8.84% [at 30.8 µM]

C[C@@H]1COC(=O)[C@H](NC(=O)OCC2c3ccccc3-c3ccccc32)C/C=C\C[C@@H](CC(=O)N[C@H](CO)Cc2ccccc2)C(=O)N1
inactive: Potency [1] | activation [2] 2.82% [at 17.1 µM, percent relative to cAMP agonist control] | Potency [3] | activity change, negative = inhibition [4] -6.46% [at 30.8 µM] | activation [5] -0.359% [at 30.8 µM]

CCCC(=O)OCCNc1cc(SCc2ccco2)c2nonc2c1[N+](=O)[O-]
inactive: Potency [1] | activation [2] 4.83% [at 17.1 µM, percent relative to cAMP agonist control] | Potency [3] | activity change, negative = inhibition [4] 14.3% [at 30.8 µM] | activation [5] 26.5% [at 30.8 µM]

CCc1ccc(N=Nc2ccc(O)c3[nH]cnc23)cc1
inactive: Potency [1] | Potency [2] | Potency [3] | Potency [4] | Potency [5]

Cc1ccc(OCC(=O)Nc2ccc(N3CCCC3)cc2)cc1C
inactive: Potency [1] | Potency [2] | Potency [3] | Potency [4] | Potency [5]

Cn1c(/N=C/c2c(O)ccc3ccccc23)nc2ccccc21
inactive: Potency [1] | Potency [2] | Potency [3] | Potency [4] | Potency [5]

COc1ccccc1/C=C1\SC(=S)N(CCC(=O)Nc2ccc(C(=O)O)c(O)c2)C1=O
inactive: Potency [1] | activation [2] 4.12% [at 17.1 µM, percent relative to cAMP agonist control] | Potency [3] | activity change, negative = inhibition [4] -13.3% [at 30.8 µM] | activation [5] 10.4% [at 30.8 µM]
